Measured values taken from PubChem BioAssay (EPA / NIEHS).
Records with an inconclusive call do not appear. The source made the active and inactive calls. How the source made its calls, unless noted: active means hit-call score of the fitted dose curve at least 0.9, where 1 is the maximum; inactive means score below 0.9.

How the values were obtained:
[1] = target: Glucocorticoid receptor (Homo sapiens) (UniProt P04150); test: ATG_GR_TRANS: Attagene TRANS-FACTORIAL HepG2 Assay for human Glucocorticoid Receptor (GR) (AID 2282978; active means hit-call score of the fitted dose curve at least 0.9, where 1 is the maximum;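 further: activators score as hits since higher reporter transcript over DMSO is fitted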); conditions: HepG2 Attagene TRANS GR reporter, mRNA transcription
Outline: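 Exogenous NR-GAL4 fusion activity was assessed through induced GAL4-UAS reporter transcripts in transfected human HepG2 cells, quantified after 24 h by RT-PCR and fluorescent capillary electrophoresis with DMSO as baseline.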

[2] = target: Bile acid receptor (Homo sapiens) (UniProt Q96RI1); test: ATG_FXR_TRANS: Attagene TRANS-FACTORIAL HepG2 Assay for Farnesoid X Receptor (FXR) (AID 2282979; active means hit-call score of the fitted dose curve at least 0.9, where 1 is the maximum;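 further: hits raise reporter mRNA above DMSO so AC50 marks FXR activation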); conditions: HepG2 Attagene TRANS FXR-GAL4 reporter transcription
Outline: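 HepG2 cells were transiently transfected with GAL4-UAS reporters driven by chimeric NR-Gal4 proteins and dosed for 24 h. Reporter mRNA was quantified by RT-PCR, fluorescent labelling, HpaI digestion and capillary electrophoresis, with gain of signal scored versus DMSO.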

[3] = target: Hepatocyte nuclear factor 4-alpha (Homo sapiens) (UniProt P41235); test: ATG_HNF4a_TRANS: Attagene TRANS-FACTORIAL HepG2 Assay for human Hepatocyte Nuclear Factor 4 alpha (HNF4a) (AID 2282982; active means hit-call score of the fitted dose curve at least 0.9, where 1 is the maximum); conditions: HepG2 HNF4a transactivation reporter, mRNA readout
Outline: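 Multiplexed reporter assay: transfected HepG2, 24 h exposure, total RNA → oligo(dT) RT → PCR → 6-FAM extension → HpaI digest → CE fluorescence. DMSO = negative control.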

[4] = ATG_M_06_TRANS: Attagene TRANS-FACTORIAL HepG2 Assay for M06 Transcription Factor (Internal Marker) (AID 2282983; active means hit-call score of the fitted dose curve at least 0.9, where 1 is the maximum;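 further: reporter transcript level by RT-PCR then capillary electrophoresis fluorescence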); conditions: HepG2 Attagene TRANS M06 internal marker reporter
Outline: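 mRNA levels of a reporter transcript, quantified as FAM fluorescence on capillary electrophoresis, served as readout. HepG2 cells expressing exogenous GAL4-chimera reporter constructs were exposed for 24 h. Gain of signal over DMSO was evaluated.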

[5] = ATG_M_32_TRANS: Attagene TRANS-FACTORIAL HepG2 Assay for M32 Transcription Factor (Internal Marker) (AID 2282984; active means hit-call score of the fitted dose curve at least 0.9, where 1 is the maximum;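 further: transcript level of a background control reporter unit measured by RT-PCR and capillary electrophoresis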); conditions: HepG2 Attagene TRANS M32 internal marker reporter
Outline: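 Cell-based TRANS-format assay in HepG2: exogenous chimeric GAL4 reporter units transiently expressed, compounds applied 24 h. Reporter mRNA detected by RT-PCR plus capillary electrophoresis; this readout is an internal background marker.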

[6] = target: Nuclear receptor subfamily 4 group A member 2 (Homo sapiens) (UniProt P43354); test: ATG_NURR1_TRANS: Attagene TRANS-FACTORIAL HepG2 Assay for human Nuclear Receptor Related Protein 1 (NURR1) (AID 2282985; active means hit-call score of the fitted dose curve at least 0.9, where 1 is the maximum); conditions: HepG2 Attagene TRANS reporter, mRNA readout
Outline: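 Measures transcriptional activation by an exogenous NR-Gal4 chimera in transfected HepG2 liver cells. After 24 h, reporter RNA is reverse-transcribed, amplified and resolved by capillary electrophoresis; DMSO defines baseline.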

[7] = target: Transcriptional activator Myb (Homo sapiens) (UniProt P10242); test: ATG_Myb_CIS: Attagene CIS-FACTORIAL HepG2 Assay for human Myeloblastosis (Myb) Proto-Oncogene Transcription Factor (AID 2282986); conditions: HepG2 Attagene CIS-FACTORIAL Myb reporter transcription; actives raise or lower the signal
Outline: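 In this HepG2 transient-transfection format, cis-regulated reporter mRNA is quantified 24 h post-dosing by RT-PCR with capillary electrophoresis, fitted bidirectionally to DMSO baseline.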

[8] = target: Nuclear respiratory factor 1 (Homo sapiens) (UniProt Q16656); test: ATG_NRF1_CIS: Attagene CIS-FACTORIAL HepG2 Assay for human Nuclear Respiratory Factor 1 (NRF1) Orphan Gene (AID 2282987); conditions: HepG2 NRF1 cis-element reporter, Attagene multiplex; actives raise or lower the signal
Outline: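 Using DMSO as baseline, gain- or loss-of-signal was fitted for reporter mRNA levels in HepG2 cells transiently transfected with cis-regulated reporter units. Samples were taken 24 h after dosing and read by RT-PCR with capillary electrophoresis.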

[9] = ATG_NFI_CIS: Attagene CIS-FACTORIAL HepG2 Assay for human Nuclear Factor I (NFI) (AID 2282989); conditions: HepG2 cis-regulatory reporter, NFI response element transcription; actives raise or lower the signal
Outline: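 Transient MRTU transfection of HepG2 → 24 h chemical dosing → total RNA, oligo(dT) RT → PCR, 6-FAM primer extension, HpaI cut → capillary electrophoresis. Endpoint fitted bidirectionally relative to DMSO.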

[10] = target: Myc proto-oncogene protein (Homo sapiens) (UniProt P01106); test: ATG_Myc_CIS: Attagene CIS-FACTORIAL HepG2 Assay for human Myelocytomatosis (Myc) Proto-Oncogene Transcription Factor (AID 2282990); conditions: HepG2, Attagene cis-reporter transcription factor activity; actives raise or lower the signal
Outline: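 HepG2, transient MRTU transfection (cis promoters, endogenous TFs); 24 h dosing; TriZol RNA → oligo(dT) RT → PCR → 6-FAM primer extension → HpaI cut → CE. Bidirectional fit vs DMSO.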

[11] = ATG_NF_kB_CIS: Attagene CIS-FACTORIAL HepG2 Assay for human Nuclear Factor Kappa B (NF-kB) (AID 2282991); conditions: HepG2 Attagene cis-factorial NF-kB reporter mRNA; actives raise or lower the signal
Outline: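 Endpoint from a 52-component multiplexed HepG2 reporter panel: cis-regulated transcription units transiently transfected, 24 h dosing, reporter mRNA quantified by RT-PCR and capillary electrophoresis, scored as increase or decrease against DMSO.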

[12] = ATG_NRF2_ARE_CIS: Attagene CIS-FACTORIAL HepG2 Assay for human Nuclear Factor Erythroid 2 Related Factor 2 (NFR2) response to Antioxidant Response Elements (ARE) (AID 2282992); conditions: HepG2 Attagene ARE/NRF2 reporter, transcription factor activity; actives raise or lower the signal;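 on AC50: reporter mRNA level measured by RT-PCR and capillary electrophoresis fluorescence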
Outline: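 Readout: reporter mRNA quantified by RT-PCR plus FAM-labelled primer extension, HpaI digestion and capillary electrophoresis, 24 h after dosing transfected HepG2 cells. Gain or loss of signal is fitted bidirectionally against DMSO baseline.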

[13] = ATG_Oct_MLP_CIS: Attagene CIS-FACTORIAL HepG2 Assay for human Octamer-Binding Transcription Factor (Oct) (AID 2282993); conditions: HepG2 Attagene cis-factorial Oct reporter, mRNA; actives raise or lower the signal
Outline: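 Transient MRTU transfection of HepG2 → 24 h compound treatment → RNA isolation, reverse transcription, PCR → 6-FAM primer extension, HpaI digest → capillary electrophoresis. Activity fitted both directions against DMSO.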

[14] = target: Cellular tumor antigen p53 (Homo sapiens) (UniProt P04637); test: ATG_p53_CIS: Attagene CIS-FACTORIAL HepG2 Assay for human p53 Transcription Factor (AID 2282994); conditions: HepG2 p53 cis-element reporter, Attagene mRNA; actives raise or lower the signal
Outline: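 Read-out: reporter mRNA by RT-PCR plus capillary electrophoresis with fluorescence detection. Human HepG2 liver cells carried transfected multi-reporter cis-element constructs, dosed 24 h. Gain or loss of signal fitted bidirectionally against DMSO control.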

[15] = BSK_3C_TissueFactor: BioMAP Diversity Plus: 3C Assay for Tissue Factor Biomarker Activity (AID 2282997); conditions: BioMAP 3C HUVEC, tissue factor biomarker readout; actives raise or lower the signal
Outline: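 Tissue Factor measured by ELISA, 24 h after treatment of primary HUVEC in the BioMAP 3C setting.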

[16] = BSK_3C_uPAR: BioMAP Diversity Plus: 3C Assay for Urokinase-type plasminogen activator receptor (uPAR) Biomarker Activity (AID 2282998); conditions: BioMAP 3C HUVEC, uPAR biomarker ELISA; actives raise or lower the signal
Outline: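 ELISA readout of uPAR on human vascular endothelium (umbilical vein primary cells), taken 24 h after chemical dosing. Increases and decreases are both fitted relative to DMSO vehicle.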

[17] = BSK_3C_VCAM1: BioMAP Diversity Plus: 3C Assay for Vascular cell adhesion molecule 1 (VCAM1) Biomarker Activity (AID 2282999); conditions: BioMAP 3C HUVEC, VCAM1 ELISA, cytokine-stimulated; actives raise or lower the signal
Outline: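 Activity fitted in both directions relative to DMSO, with ELISA measurement of the surface marker on primary HUVEC (3C) at 24 h post-treatment; parallel SRB staining (0.1% SRB, TCA-fixed, 560 nm) flagged overt cytotoxicity.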

[18] = BSK_4H_Eotaxin3: BioMAP Diversity Plus: 4H Assay for Eotaxin 3 Biomarker Activity (AID 2283000); conditions: primary human endothelial cells (HUVEC); actives raise or lower the signal
Outline: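 Eotaxin-3 (CCL26) levels were measured by ELISA in HUVEC primary cultures 24 h post-dosing. Gain or loss of signal was fitted in both directions, with DMSO serving as baseline and negative control.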

[19] = target: Oxysterols receptor LXR-beta (Homo sapiens) (UniProt P55055); test: ATG_LXRb_TRANS: Attagene TRANS-FACTORIAL HepG2 Assay for human Liver X Receptor beta (LXRb) (AID 2282981; active means hit-call score of the fitted dose curve at least 0.9, where 1 is the maximum); conditions: HepG2 Attagene TRANS GAL4-LXRb reporter, mRNA
Outline: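 After 24 h of chemical treatment, transfected HepG2 cells yield total RNA; reporter cDNA is PCR-amplified, FAM-labelled, HpaI-cut and run on capillary electrophoresis. Signal reflects chimeric LXRb-Gal4 activity on GAL4-UAS reporters.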

[20] = target: Oxysterols receptor LXR-alpha (Homo sapiens) (UniProt Q13133); test: ATG_LXRa_TRANS: Attagene TRANS-FACTORIAL HepG2 Assay for human Liver X Receptor alpha (LXRa) (AID 2282980; active means hit-call score of the fitted dose curve at least 0.9, where 1 is the maximum); conditions: HepG2 Attagene TRANS reporter, LXRa transactivation
Outline: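 HepG2 cells transiently transfected with GAL4-UAS reporter units for chimeric NR-Gal4 proteins, exposed to chemicals for 24 h. Reporter mRNA quantified by RT-PCR and capillary electrophoresis; gain of signal fitted relative to DMSO.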

Measured: AC50

Sequence of Hepatocyte nuclear factor 4-alpha (Homo sapiens) (P41235 whole entry, looked up): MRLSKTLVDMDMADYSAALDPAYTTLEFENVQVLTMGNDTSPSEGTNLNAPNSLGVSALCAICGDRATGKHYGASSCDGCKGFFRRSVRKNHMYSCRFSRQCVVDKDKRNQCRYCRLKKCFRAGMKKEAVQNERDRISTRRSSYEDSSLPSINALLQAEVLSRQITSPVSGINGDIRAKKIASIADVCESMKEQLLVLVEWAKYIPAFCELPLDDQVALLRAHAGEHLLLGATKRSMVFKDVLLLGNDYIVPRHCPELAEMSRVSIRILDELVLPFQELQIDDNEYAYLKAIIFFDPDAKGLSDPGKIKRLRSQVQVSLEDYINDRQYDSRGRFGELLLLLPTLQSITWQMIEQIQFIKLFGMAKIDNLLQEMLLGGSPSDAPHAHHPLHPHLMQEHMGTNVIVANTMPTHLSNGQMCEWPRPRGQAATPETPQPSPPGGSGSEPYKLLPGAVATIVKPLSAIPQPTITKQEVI
Sequence of Oxysterols receptor LXR-beta (Homo sapiens) (P55055 whole entry, looked up, the tested form may be a part): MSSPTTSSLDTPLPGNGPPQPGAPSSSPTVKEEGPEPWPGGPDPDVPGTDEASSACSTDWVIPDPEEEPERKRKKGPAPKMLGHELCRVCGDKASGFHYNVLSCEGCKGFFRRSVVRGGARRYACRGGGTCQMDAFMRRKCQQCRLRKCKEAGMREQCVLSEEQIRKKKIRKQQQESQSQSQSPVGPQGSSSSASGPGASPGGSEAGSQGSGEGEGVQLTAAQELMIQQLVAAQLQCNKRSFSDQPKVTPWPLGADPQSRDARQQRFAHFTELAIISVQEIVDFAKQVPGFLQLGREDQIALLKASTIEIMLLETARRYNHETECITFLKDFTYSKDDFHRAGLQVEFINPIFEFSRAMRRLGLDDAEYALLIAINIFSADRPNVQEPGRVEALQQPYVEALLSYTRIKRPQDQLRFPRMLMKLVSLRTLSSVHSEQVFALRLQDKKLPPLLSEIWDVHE
Sequence of Myc proto-oncogene protein (Homo sapiens) (P01106 whole entry, looked up): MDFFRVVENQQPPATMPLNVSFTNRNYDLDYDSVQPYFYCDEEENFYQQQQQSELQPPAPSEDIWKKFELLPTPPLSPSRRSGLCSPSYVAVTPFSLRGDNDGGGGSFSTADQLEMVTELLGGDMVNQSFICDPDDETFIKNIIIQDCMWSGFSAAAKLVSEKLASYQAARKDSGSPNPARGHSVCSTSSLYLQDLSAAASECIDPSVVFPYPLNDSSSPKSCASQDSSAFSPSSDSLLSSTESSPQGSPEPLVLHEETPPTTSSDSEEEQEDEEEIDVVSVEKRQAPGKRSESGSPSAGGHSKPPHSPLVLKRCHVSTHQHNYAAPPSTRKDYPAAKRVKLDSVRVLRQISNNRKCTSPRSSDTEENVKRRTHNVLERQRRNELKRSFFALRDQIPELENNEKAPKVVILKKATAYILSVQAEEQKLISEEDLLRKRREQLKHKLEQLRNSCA
Sequence of Nuclear receptor subfamily 4 group A member 2 (Homo sapiens) (P43354 whole entry, looked up, the tested form may be a part): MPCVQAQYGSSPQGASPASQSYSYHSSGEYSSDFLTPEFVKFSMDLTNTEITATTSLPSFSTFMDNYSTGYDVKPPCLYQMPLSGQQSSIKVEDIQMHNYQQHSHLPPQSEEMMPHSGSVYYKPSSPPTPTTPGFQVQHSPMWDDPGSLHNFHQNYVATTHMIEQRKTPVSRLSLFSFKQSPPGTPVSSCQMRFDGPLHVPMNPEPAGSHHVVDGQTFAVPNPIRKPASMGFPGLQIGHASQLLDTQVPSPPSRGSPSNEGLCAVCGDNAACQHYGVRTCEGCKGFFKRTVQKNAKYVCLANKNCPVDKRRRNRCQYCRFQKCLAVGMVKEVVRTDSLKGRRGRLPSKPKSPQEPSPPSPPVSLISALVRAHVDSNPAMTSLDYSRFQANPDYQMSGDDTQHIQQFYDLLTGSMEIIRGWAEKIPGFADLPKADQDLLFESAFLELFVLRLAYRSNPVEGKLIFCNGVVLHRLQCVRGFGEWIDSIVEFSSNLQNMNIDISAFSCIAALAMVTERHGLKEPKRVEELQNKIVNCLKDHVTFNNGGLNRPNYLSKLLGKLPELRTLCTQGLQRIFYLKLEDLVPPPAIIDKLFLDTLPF
Sequence of Nuclear respiratory factor 1 (Homo sapiens) (Q16656 whole entry, looked up): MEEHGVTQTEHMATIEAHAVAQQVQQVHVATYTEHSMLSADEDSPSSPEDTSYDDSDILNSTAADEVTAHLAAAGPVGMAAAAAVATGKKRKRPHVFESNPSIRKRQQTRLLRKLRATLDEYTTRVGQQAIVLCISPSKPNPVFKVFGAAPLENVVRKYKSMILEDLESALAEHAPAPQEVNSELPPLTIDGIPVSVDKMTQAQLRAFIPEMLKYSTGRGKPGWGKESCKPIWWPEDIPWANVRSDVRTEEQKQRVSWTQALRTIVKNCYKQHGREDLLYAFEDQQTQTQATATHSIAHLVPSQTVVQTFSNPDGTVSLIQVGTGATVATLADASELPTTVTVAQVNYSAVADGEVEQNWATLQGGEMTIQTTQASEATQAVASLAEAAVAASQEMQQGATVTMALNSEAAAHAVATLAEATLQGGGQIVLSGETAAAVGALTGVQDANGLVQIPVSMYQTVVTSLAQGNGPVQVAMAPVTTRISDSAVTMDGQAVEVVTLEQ
Sequence of Cellular tumor antigen p53 (Homo sapiens) (P04637 whole entry, looked up): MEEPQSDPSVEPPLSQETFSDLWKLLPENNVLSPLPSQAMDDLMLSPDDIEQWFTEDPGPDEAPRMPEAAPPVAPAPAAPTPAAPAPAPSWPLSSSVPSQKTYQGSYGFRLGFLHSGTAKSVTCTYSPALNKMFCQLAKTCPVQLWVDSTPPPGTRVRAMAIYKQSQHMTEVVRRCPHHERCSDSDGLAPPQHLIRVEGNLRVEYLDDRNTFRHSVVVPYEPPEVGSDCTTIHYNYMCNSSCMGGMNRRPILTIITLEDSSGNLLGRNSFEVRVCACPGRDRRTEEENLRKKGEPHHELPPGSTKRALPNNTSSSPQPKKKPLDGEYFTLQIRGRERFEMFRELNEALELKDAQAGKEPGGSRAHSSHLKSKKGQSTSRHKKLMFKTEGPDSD
Sequence of Transcriptional activator Myb (Homo sapiens) (P10242 whole entry, looked up): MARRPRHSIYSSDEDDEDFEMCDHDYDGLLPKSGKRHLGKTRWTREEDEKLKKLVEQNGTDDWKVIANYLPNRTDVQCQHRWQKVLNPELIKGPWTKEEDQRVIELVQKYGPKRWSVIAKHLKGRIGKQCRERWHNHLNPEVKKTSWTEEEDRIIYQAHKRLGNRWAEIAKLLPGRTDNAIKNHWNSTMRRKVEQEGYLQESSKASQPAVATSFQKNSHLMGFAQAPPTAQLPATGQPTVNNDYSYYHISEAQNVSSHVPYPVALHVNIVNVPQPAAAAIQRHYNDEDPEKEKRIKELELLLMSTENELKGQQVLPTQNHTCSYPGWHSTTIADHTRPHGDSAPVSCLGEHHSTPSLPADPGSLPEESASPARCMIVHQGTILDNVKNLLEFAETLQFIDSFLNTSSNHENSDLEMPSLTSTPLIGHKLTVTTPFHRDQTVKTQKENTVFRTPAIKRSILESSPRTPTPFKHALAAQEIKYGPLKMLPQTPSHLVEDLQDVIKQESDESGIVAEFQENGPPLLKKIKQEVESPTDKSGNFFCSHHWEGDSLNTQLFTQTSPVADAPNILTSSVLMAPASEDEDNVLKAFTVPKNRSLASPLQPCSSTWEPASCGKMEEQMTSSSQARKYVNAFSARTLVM
Sequence of Bile acid receptor (Homo sapiens) (Q96RI1 whole entry, looked up, the tested form may be a part): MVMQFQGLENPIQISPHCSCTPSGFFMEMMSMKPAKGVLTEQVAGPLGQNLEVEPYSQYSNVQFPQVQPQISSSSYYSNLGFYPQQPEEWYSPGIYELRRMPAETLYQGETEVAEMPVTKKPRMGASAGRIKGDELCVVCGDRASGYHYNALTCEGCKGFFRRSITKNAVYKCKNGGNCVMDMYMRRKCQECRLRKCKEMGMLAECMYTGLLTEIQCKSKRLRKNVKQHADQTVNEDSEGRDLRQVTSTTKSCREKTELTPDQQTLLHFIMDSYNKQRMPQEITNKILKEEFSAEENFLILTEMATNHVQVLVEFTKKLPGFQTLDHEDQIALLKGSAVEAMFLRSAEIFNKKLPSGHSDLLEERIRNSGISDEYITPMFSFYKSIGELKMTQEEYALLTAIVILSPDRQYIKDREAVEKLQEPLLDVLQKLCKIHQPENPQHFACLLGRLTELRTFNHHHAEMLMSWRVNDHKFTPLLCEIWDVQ
Sequence of Glucocorticoid receptor (Homo sapiens) (P04150 whole entry, looked up, the tested form may be a part): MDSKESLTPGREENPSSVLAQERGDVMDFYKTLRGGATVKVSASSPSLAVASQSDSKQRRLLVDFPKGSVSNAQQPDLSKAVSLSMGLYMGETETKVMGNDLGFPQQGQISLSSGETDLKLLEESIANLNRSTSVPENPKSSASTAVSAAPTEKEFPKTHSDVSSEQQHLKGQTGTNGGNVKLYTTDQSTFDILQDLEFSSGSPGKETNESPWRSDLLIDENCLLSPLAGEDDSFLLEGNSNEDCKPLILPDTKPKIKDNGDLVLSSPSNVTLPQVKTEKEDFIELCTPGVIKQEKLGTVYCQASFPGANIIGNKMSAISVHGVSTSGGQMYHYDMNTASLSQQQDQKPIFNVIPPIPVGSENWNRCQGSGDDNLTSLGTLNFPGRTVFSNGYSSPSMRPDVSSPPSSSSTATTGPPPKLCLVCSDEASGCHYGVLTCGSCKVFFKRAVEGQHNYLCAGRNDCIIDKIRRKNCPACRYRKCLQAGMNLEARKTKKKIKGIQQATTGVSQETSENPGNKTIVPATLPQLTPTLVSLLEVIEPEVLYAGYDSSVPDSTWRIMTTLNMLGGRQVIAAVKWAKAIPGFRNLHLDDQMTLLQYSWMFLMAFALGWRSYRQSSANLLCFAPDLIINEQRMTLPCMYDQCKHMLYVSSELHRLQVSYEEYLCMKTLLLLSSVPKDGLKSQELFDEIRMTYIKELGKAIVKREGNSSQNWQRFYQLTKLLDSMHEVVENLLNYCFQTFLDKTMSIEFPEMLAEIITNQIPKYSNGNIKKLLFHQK

C=C(C)C(=O)OCC(CC)(COC(=O)C(=C)C)COC(=O)C(=C)C
active: [12] 51.4 µM
not listed: [19] | [20]
inactive: all other assays above

CCC(C)=O
inactive: [1] | [2] | [3] | [4] | [7] | [8] | [9] | [10] | [11] | [12] | [14]

C1CCOC1
not listed: [8] | [15] | [16] | [17] | [18] | [19] | [20]
inactive: all other assays above

CCCOCCO
not listed: [7] | [11] | [15] | [16] | [17] | [18] | [19] | [20]
inactive: all other assays above

CC[N+](C)(CC)CC
inactive: [1] | [2] | [3] | [4] | [7] | [8] | [9] | [10] | [12] | [13] | [14]

OCC#CCO
not listed: [3] | [7] | [15] | [16] | [17] | [18] | [19] | [20]
inactive: all other assays above

CCCCC1CCC(O)CC1 (stereo not drawn)
not listed: [15] | [16] | [17] | [18] | [19] | [20]
inactive: all other assays above

CCCCCCCCc1ccc(S(=O)(=O)O)cc1
active: [7] 166 µM | [8] 146 µM | [9] 185 µM | [11] 130 µM | [12] 99.5 µM
inactive: [1] | [2] | [5] | [6] | [10] | [13] | [14]

CC(=O)c1c(C)c([N+](=O)[O-])c(C(C)(C)C)c([N+](=O)[O-])c1C
active: [6] 10.2 µM
not listed: [5] | [20]
inactive: all other assays above

Cc1cc(CCC(=O)OCCOCCOCCOC(=O)CCc2cc(C)c(O)c(C(C)(C)C)c2)cc(C(C)(C)C)c1O
active: [12] 23.4 µM | [16] 17.8 µM
not listed: [10] | [19] | [20]
inactive: all other assays above

O=C(O)CNc1ccccc1
not listed: [3] | [6] | [10] | [15] | [16] | [17] | [18] | [20]
inactive: all other assays above

C=Cc1ccncc1
inactive: [1] | [2] | [19] | [4] | [10] | [14]
active: [3] 84.1 µM | [6] 100 µM | [7] 30.8 µM | [9] 21.8 µM | [11] 61.5 µM | [12] 25.1 µM | [13] 26.8 µM

FC(F)(F)COCC(F)(F)F
not listed: [3] | [6] | [15] | [16] | [17] | [18] | [19] | [20]
inactive: all other assays above

Cc1ccc(S(N)(=O)=O)cc1
not listed: [6] | [15] | [16] | [17] | [18] | [19] | [20]
inactive: all other assays above

COc1cc(CCC(C)=O)ccc1O
not listed: [3] | [4] | [15] | [16] | [17] | [18] | [20]
inactive: all other assays above

Cc1ncc[nH]1
not listed: [6] | [15] | [16] | [17] | [18] | [20]
inactive: all other assays above

NC(=S)NNC(N)=S
inactive: [1] | [2] | [19] | [3] | [5] | [7] | [8] | [9] | [11] | [12] | [14]

Oc1c(Cl)cc(Cl)c(Cl)c1Cc1c(O)c(Cl)cc(Cl)c1Cl
inactive: [1] | [19] | [3] | [7] | [8] | [9] | [11]
active: [2] 17.6 µM | [6] 11.1 µM | [10] 4.41 µM | [12] 3.04 µM | [13] 1.3 µM | [14] 11.1 µM | [15] 18.5 µM | [16] 1.23 µM | [17] 20 µM | [18] 10.8 µM

C=CC(=C)CCCC(C)(C)OC(C)=O
inactive: [1] | [20] | [19] | [3] | [4] | [7] | [8] | [9] | [11] | [12]
